High-throughput results: PubChem BioAssay, Broad Institute
ERAP1 inh = human ERAP1 aminopeptidase inhibitors, primary screen, biochemical, single point, plate reader. recombinant ERAP1, Leu-AMC fluorescence, 60 min. Endoplasmic reticulum aminopeptidase 1 (Homo sapiens), Q9NZ08. inhibition, % at 10.7 µM. 340,000 compounds, 0.15% hits;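 active means mean replicate inhibition of at least 30%, or all replicates individually reaching that 30% level; inactive means mean below 30% and not every replicate reaching it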
RAD52 inh = RAD52 DNA annealing inhibitors, primary screen, biochemical, FRET, single point, set 2; DNA repair protein RAD52 homolog (Homo sapiens), P43351; recombinant RAD52 DNA annealing, FRET fluorescence; inhibition, % at 18.7 µM; 360,000 compounds, 0.46% hits;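 active means every replicate showing at least 50% inhibition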
GSIS activator = GLuc luminescence reporter in INS-1E cells, primary screen for activators of glucose-dependent secretion of insulin; INS-1E GLuc reporter insulin secretion, 2-3 h; activation, % at 16.6 µM; 370,000 compounds, 0.61% hits;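 active means lowest replicate activation of at least 40%, so every replicate reaches that level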
RAD54 inh = inhibitors of human RAD54 branch migration, primary screen, biochemical, fluorescence, single point; DNA repair and recombination protein RAD54-like (Homo sapiens), Q92698; RAD54 Holliday junction branch migration, FAM/BHQ fluorescence; inhibition, % at 10.4 µM; 360,000 compounds, 0.14% hits;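 active means mean normalized replicate activity at least 40 and at least half of replicates scoring 40 or more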;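 further: inhibitors cause a drop in the FAM fluorescence signal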
Target sequence (Q92698 whole entry, looked up): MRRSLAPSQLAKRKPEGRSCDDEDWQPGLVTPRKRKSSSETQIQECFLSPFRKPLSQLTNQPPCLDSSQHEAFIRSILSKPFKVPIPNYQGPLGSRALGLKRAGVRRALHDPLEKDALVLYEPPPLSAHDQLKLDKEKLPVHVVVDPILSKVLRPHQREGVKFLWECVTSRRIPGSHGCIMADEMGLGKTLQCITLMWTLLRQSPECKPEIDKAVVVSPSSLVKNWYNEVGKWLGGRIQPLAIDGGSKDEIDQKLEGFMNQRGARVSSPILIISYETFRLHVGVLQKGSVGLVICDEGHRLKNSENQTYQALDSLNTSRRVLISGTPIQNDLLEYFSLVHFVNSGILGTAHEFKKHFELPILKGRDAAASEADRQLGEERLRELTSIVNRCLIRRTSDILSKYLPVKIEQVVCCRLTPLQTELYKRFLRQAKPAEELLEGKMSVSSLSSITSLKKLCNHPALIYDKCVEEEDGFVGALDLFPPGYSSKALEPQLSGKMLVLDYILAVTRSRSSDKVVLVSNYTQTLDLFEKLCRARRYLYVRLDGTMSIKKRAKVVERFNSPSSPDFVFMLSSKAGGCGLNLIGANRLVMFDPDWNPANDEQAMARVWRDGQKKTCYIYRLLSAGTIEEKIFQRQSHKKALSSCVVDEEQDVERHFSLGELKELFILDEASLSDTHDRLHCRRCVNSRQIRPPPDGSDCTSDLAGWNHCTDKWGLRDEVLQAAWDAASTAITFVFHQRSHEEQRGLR
PGC1a acetyl inh = inhibitors of PGC1a acetylation signal, primary screen, cell-based, U2OS, AlphaScreen, inhibitor mode | AlphaScreen anti-acetyl-lysine; with virally co-expressed GCN5 acetyltransferase | inhibition, % at 15.6 µM | 350,000 compounds, 0.17% hits | AID 651687, 2012;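 active means every replicate shows inhibition of at least 40%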
MLL AF4-AF9 inh = inhibitors of AF4 peptide binding to AF9, primary screen, biochemical, AlphaScreen, biotin-AF4 peptide, FLAG-AF9, single point. Protein AF-9 (Homo sapiens), P42568. inhibition, % at 10 µM. 350,000 compounds, 0.47% hits. AID 651704, 2012;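 active means every replicate reaching a set inhibition limit, whatever the replicate mean, cut at about 25% in these data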
Each line names hits and unclear results; the compound was inactive in the other large screens; ! = a repeat was not active. Most compounds without a hit are left out; they make up all but 1.4% or so of the library.

C[C@@H]1CN([C@@H](C)CO)C(=O)Cc2cc(NC(=O)CCCCCC(=O)Nc3ccccc3N)ccc2O[C@H]1CN(C)C	none
C[C@H](CO)N1C[C@H](C)[C@@H](CN(C)C)Oc2cc(C3=CCCCC3)ccc2S1(=O)=O	none (no result: ERAP1 inh, RAD52 inh, RAD54 inh, MLL AF4-AF9 inh)
O=C(CSc1nnc2ccc(-c3ccc(F)cc3)nn12)N1CCCC1	ERAP1 inh 34 (no result: RAD54 inh)
NC(=O)C[N+]1(CC#CC(O)(c2ccccc2)c2ccccc2)CCCC1	ERAP1 inh 47 (no result: RAD54 inh)
C=C1C(=O)[C@]23C[C@H]1CCC2[C@@]1(C)C(C[C@@H]3O)[C@](C)(C(=O)OC)CC[C@@H]1OC(C)=O (stereo partly drawn)	GSIS activator 134, PGC1a acetyl inh 103
Cc1cc(C)c(NC(=O)c2ccc(S(=O)(=O)N(C)C)cc2)c(C)n1	PGC1a acetyl inh 50
COCCN(C(=O)CSc1ncccn1)c1c(N)n(Cc2ccccc2)c(=O)[nH]c1=O	none (no result: PGC1a acetyl inh)
CC(=O)c1cccc(-n2nnnc2SCC(=O)NNC(=O)C(C)C)c1	PGC1a acetyl inh 85
CCCC(=O)N1CCC2(CC1)CN[C@@H](CO)c1c2c2ccc(OC)cc2n1C	none (no result: ERAP1 inh, RAD52 inh, RAD54 inh, PGC1a acetyl inh, MLL AF4-AF9 inh)
O=C(C[C@H]1CC[C@@H]2[C@H](COC[C@@H](O)CN2Cc2ccc(F)cc2)O1)N1CCc2ccccc2C1	none
C=CCN(c1ccc(C(=O)Nc2ccc3c(c2)n(C)c(=O)n3C)cc1)S(C)(=O)=O	none
Nc1ccc2c(c1)C(=O)c1cc(N)c(Cl)cc1-2	none (no result: GSIS activator)
CCCC#Cc1ccc([C@@H]2[C@@H](CO)N3C(=O)CN(C(=O)Nc4ccccc4)C[C@H]23)cc1	none (no result: ERAP1 inh, RAD52 inh, RAD54 inh, PGC1a acetyl inh, MLL AF4-AF9 inh)
COc1ccc(-c2ccc(C3[C@H]4CNC[C@@H]3N4C(=O)Nc3cccc(OC)c3)cc2)cc1 (stereo partly drawn)	RAD52 inh 66.6! (no result: RAD54 inh)
COc1cc(OC)c2c3c(c(C4CCCCC4)nc2c1)CCCC3	none (no result: ERAP1 inh)
CC(C)C#Cc1ccc([C@@H]2[C@H](CO)N3C(=O)CN(C(=O)NC4CCCC4)C[C@@H]23)cc1	PGC1a acetyl inh 107 (no result: RAD54 inh)
C[C@H](O)C#Cc1cnc2c(c1)C(=O)N([C@H](C)CO)C[C@H](C)[C@@H](CN(C)Cc1cccc(C(=O)O)c1)O2	none
Cc1cccc(-c2ccc([C@H]3[C@@H](CO)N4C(=O)CN(C(=O)Cc5ccccn5)C[C@@H]34)cc2)c1	none (no result: RAD54 inh)
COCC(=O)Nc1ccc2c(c1)C(=O)N(C)[C@H]1CC[C@H](CC(=O)OC)O[C@@H]1CO2	none (no result: RAD54 inh)
Cc1cc[n+](CC(=O)c2ccc3c(c2)OCCO3)cc1	none
O=[N+]([O-])/C(=C\Nc1ccccc1)S(=O)(=O)c1ccccc1	GSIS activator 52.4 (no result: ERAP1 inh, RAD52 inh, MLL AF4-AF9 inh)
COc1cccc(-c2cnc3c(c2)C(=O)N([C@@H](C)CO)C[C@H](C)[C@H](CN(C)Cc2ccc(F)cc2)O3)c1	none
COc1ccc(NC(=O)N2CCCCN3[C@H](CO)[C@H](c4ccc(C#Cc5ccccn5)cc4)[C@H]3C2)cc1	RAD52 inh 66
COc1cc(C#CC#CCN2CCCCC2)ccc1O	GSIS activator 44 (no result: ERAP1 inh, RAD52 inh, MLL AF4-AF9 inh)
C/C=C/c1ccc2c(c1)O[C@H](CN(C)C(=O)Cc1cccnc1)[C@@H](C)CN([C@@H](C)CO)S2(=O)=O	none
CN1C(=O)C2C3c4ccccc4C(c4ccccc43)[C@@H]2C1=O (stereo partly drawn)	GSIS activator 71
CNC[C@@H]1Oc2ccc(NC(=O)CCN3CCOCC3)cc2C(=O)N([C@H](C)CO)C[C@H]1C	none (no result: ERAP1 inh, RAD52 inh, RAD54 inh, MLL AF4-AF9 inh)
CCOc1ccc(CCNC(=O)CCC(=O)c2cccs2)cc1OCC	GSIS activator 95 (no result: PGC1a acetyl inh)
O=C(O)C1Cc2c([nH]c3ccccc23)C(c2ccc3c(c2)OCO3)N1 (stereo not drawn)	GSIS activator 46
COc1ccccc1N1CCN(C2=Nc3cccc4cccc2c34)CC1	MLL AF4-AF9 inh 30
COc1ccc(S(=O)(=O)Nc2ccc3c(c2)C(=O)N([C@H](C)CO)C[C@@H](C)[C@H](CN(C)S(=O)(=O)c2c(C)noc2C)OCCCC[C@@H](C)O3)cc1	none
